Assay results: PubChem BioAssay
Calls of active or inactive are those of the source.

Columns and labels:
Albumin (Bos taurus) = Albumin (Bos taurus) (UniProt P02769); test: bovine serum albumin binders on microarray, profiling panel, artefact control for SMM control protein annotation, biochemical, small-molecule microarray, Alexa647 label, 635/667 nm fluorescence (AID 1118); details: BSA-A647 binding, fluorescence 635 nm, higher = more signal;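 note: score merges 667 nm emission intensity and signal-to-noise per printed compound spot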
[1] = small-molecule microarray binders of probe aXIP, primary screen, biochemical, NeuroSMM set, 635/667 nm fluorescence (AID 1119); details: higher = more signal, called active from +8 up or from −8 down;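 note: probe is the protein aXip251-270 applied at 1 µg/mL to compound-printed slides; binding of probe to printed compounds measured as 667 nm fluorescence plus signal to noise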
[2] = small-molecule binders of probe aNOTCH3, primary screen, biochemical, small-molecule microarray, 635/667 nm fluorescence (AID 1120); details: higher = more signal;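 note: probe is a biotin-tagged antibody raised against NOTCH3 rather than NOTCH3 protein; score merges spot fluorescence near 667 nm with spot signal to noise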
[3] = small-molecule binders of probe aNOTCH2, primary screen, biochemical, small-molecule microarray, 635/667 nm fluorescence (AID 1121); details: higher = more signal;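 note: score merges feature fluorescence read at 667 nm with its signal to noise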
[4] = target: Carbonic anhydrase 2 (Homo sapiens) (UniProt P00918); test: CAII small-molecule binders, profiling panel, biochemical, small-molecule microarray, Alexa647-labelled CAII (AID 1122); details: CAII-A647 binding fluorescence, higher = more signal
[5] = COS7 lysate on small-molecule microarray, probe aHis, 635 nm (AID 1123); details: COS7 cell lysate, fluorescence, higher = more signal;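 note: z-score combines 667nm fluorescence intensity with signal-to-noise per printed compound spot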
[6] = compound binding in COS7 lysate, probe aLAP1, primary screen, cell lysate, small-molecule microarray (AID 1124); details: probe aLAP1, fluorescence, higher = more signal;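 note: lysate comes from COS7 cells expressing LAP1 and is applied at 0.3 µg/mL; score merges spot fluorescence near 667 nm with signal-to-noise over triplicate slides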
Sam68 (KHDRBS1) = test: Sam68 small-molecule binders, primary screen, biochemical, small-molecule microarray, 635 nm fluorescence (AID 1125); details: small-molecule microarray binding, higher = more signal;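 note: score merges 667 nm channel intensity with signal to noise over triplicate slides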
[7] = test system: Chordin-like protein 2 (CHRDL2); test: CHRDL2 small-molecule binders, primary screen, biochemical, small-molecule microarray, 635 nm fluorescence (AID 1126); details: small-molecule microarray binding, fluorescence 635 nm; higher = more signal;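 note: printed compound slides probed with Chrdl2 protein at 4 µg/mL for 1 h at 4 C; score merges 667 nm emission intensity with signal to noise over three replicate slides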
[8] = target: Concanavalin-A (Canavalia ensiformis) (UniProt P02866); test: ConA small-molecule binders, primary screen, artefact control for SMM control protein annotation, biochemical, small-molecule microarray, Alexa647 label, 635 nm (AID 1127); details: ConA-A647 binding fluorescence, higher = more signal;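 note: z combines 667 nm emission intensity with signal-to-noise across three replicate slides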
[9] = anti-His antibody binders, primary screen, artefact control for SMM control protein annotation, biochemical, small-molecule microarray, 635 nm fluorescence (AID 1128); details: anti-His Alexa647 antibody binding, higher = more signal;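 note: score merges feature fluorescence with signal-to-noise for each printed compound spot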
[10] = test system: Human papillomavirus type 1a E7 protein (residues 1-88); test: HPV1a E7 small-molecule binders, primary screen, biochemical, small-molecule microarray, residues 1-88, 635 nm (AID 1129); details: small-molecule microarray binding, fluorescence 635 nm; higher = more signal
[11] = target: Focal adhesion kinase 1 (Homo sapiens) (UniProt Q05397); test: small-molecule microarray binders of FAK, primary screen, biochemical, 635/667 nm fluorescence, BSA, DTT (AID 1130); details: PTK2 binding, 635 nm fluorescence, higher = more signal;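 note: composite of spot emission at 667 nm and signal to noise over triplicate slides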
[12] = test system: Fibrinogen (Alexa647-labelled); test: fibrinogen binders on compound microarrays, profiling panel, artefact control for SMM control-protein annotation, biochemical, small-molecule microarray, 635/667 nm fluorescence (AID 1131); details: fibrinogen-A647 binding fluorescence, higher = more signal;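 note: z-score merges 667 nm fluorescence with per-spot signal-to-noise over triplicate slides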
[13] = target: Follistatin (Homo sapiens) (UniProt P19883); test: follistatin binders on small-molecule microarrays, primary screen, biochemical, small-molecule microarray, 635/667 nm fluorescence (AID 1132); details: FST binding, 635 nm fluorescence, higher = more signal
[14] = target: Fibroblast growth factor 2 (Homo sapiens) (UniProt P09038); test: FGF2 binders on small-molecule microarrays, primary screen, biochemical, small-molecule microarray, 635/667 nm fluorescence (AID 1133); details: small-molecule microarray binding, FGF2, fluorescence 635/667; higher = more signal
[15] = mitochondrial membrane potential change in A549 cells, profiling panel, cell-based, JC-1 fluorescence, basal, 24 h, 100 nL (AID 1138); details: higher = more signal;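 note: A549 lung adenocarcinoma cells under basal conditions with no added stimulus; test concentration not given here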
Lefty1 = Lefty1 binders on small-molecule microarrays, primary screen, biochemical, small-molecule microarray, 635/667 nm fluorescence (AID 1139); details: small-molecule microarray binding, fluorescence 635/667; higher = more signal
[16] = test system: wheat germ agglutinin (Triticum aestivum), Alexa647-labelled; test: wheat germ agglutinin binders on compound microarrays, profiling panel, artefact control for SMM control-protein annotation, biochemical, small-molecule microarray, 635/667 nm fluorescence (AID 1140); details: WGA-A647 binding, 635 nm fluorescence, higher = more signal;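 note: score merges 667 nm feature emission with signal to noise over triplicate slides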
[17] = target: Luciferin 4-monooxygenase (Photinus pyralis) (UniProt P08659); test: firefly luciferase enzyme inhibitors, primary screen, biochemical, luminescence, purified enzyme, 2006 set (AID 1141); details: SteadyGlo luminescence, 30 min, higher = more signal, called active from +8 up or from −8 down;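 note: cell-free assay with purified firefly luciferase at 100 ng per well in PBS; test concentration not given here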
Chain of Luciferin 4-monooxygenase (Photinus pyralis) (P08659 whole entry, looked up): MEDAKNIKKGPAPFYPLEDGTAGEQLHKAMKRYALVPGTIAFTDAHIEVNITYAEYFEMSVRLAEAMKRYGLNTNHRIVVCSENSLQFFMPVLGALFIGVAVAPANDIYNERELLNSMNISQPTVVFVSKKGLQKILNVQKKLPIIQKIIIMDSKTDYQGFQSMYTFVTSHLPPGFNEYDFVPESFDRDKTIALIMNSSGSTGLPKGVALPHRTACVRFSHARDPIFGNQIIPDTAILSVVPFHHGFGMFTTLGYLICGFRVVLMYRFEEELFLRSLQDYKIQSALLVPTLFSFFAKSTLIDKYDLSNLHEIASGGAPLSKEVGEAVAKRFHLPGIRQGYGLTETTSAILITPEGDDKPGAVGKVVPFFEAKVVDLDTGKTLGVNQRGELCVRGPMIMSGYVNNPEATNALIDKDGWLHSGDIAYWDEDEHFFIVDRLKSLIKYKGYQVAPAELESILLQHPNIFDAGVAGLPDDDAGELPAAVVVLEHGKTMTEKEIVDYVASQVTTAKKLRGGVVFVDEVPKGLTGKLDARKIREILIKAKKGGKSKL

Chain of Concanavalin-A (Canavalia ensiformis) (P02866 whole entry, looked up): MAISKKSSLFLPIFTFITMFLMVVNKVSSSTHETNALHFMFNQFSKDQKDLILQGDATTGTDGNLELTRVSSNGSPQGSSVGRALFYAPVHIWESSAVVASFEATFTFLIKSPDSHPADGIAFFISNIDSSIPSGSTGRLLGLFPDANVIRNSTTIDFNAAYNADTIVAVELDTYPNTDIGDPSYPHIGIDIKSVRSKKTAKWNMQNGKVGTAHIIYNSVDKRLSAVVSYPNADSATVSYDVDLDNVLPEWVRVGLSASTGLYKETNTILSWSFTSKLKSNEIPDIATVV
Chain of Albumin (Bos taurus) (P02769 whole entry, looked up): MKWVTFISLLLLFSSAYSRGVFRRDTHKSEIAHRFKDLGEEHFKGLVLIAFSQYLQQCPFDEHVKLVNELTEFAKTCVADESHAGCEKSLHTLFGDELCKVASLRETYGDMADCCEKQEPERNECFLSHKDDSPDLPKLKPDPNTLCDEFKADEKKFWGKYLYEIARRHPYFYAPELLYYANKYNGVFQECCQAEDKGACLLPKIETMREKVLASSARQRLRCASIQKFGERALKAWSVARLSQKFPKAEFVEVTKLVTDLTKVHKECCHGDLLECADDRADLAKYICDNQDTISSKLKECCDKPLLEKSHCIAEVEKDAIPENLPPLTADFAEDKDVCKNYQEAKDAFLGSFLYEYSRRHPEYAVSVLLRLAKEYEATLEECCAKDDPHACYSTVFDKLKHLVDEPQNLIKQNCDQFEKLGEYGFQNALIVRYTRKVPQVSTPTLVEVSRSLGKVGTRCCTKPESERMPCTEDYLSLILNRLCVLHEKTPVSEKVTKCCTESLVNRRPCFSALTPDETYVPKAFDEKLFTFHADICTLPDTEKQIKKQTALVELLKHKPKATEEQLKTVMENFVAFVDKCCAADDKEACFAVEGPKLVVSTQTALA
Chain of Focal adhesion kinase 1 (Homo sapiens) (Q05397 whole entry, looked up): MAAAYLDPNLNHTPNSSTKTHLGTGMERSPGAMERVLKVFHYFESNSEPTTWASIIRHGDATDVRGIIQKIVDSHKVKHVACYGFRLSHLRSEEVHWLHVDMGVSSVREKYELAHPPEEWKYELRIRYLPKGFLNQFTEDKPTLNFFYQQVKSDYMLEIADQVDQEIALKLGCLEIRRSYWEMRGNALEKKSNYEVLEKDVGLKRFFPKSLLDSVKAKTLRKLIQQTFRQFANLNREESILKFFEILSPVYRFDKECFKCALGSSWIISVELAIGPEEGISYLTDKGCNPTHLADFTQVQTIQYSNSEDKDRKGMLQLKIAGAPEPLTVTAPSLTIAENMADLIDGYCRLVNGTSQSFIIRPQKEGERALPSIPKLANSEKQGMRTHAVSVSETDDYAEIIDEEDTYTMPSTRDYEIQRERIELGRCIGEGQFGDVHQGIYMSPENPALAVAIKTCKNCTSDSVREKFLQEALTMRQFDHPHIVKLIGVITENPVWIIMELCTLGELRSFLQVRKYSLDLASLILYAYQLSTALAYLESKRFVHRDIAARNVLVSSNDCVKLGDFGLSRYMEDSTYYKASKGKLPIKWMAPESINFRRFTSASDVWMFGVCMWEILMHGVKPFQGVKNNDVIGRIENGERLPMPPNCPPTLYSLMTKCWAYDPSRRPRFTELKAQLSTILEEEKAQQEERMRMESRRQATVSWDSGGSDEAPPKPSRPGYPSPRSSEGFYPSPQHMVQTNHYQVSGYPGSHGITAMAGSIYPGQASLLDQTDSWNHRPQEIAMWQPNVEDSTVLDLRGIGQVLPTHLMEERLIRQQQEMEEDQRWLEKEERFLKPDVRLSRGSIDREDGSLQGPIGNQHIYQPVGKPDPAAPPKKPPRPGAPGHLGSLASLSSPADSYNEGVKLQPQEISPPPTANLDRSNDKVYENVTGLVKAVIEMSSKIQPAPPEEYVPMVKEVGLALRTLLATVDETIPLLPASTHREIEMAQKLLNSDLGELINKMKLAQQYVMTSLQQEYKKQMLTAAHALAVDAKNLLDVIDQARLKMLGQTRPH
Chain of Follistatin (Homo sapiens) (P19883 whole entry, looked up): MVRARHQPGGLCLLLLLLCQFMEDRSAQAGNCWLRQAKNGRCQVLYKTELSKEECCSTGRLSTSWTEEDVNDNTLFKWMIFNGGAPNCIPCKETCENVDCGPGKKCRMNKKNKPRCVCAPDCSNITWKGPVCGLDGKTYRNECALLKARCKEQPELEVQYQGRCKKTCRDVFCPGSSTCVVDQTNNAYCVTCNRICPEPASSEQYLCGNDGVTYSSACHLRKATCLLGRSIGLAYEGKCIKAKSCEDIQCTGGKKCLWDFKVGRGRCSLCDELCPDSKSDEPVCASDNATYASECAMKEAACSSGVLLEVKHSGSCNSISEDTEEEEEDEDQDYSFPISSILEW
Chain of Fibroblast growth factor 2 (Homo sapiens) (P09038 whole entry, looked up): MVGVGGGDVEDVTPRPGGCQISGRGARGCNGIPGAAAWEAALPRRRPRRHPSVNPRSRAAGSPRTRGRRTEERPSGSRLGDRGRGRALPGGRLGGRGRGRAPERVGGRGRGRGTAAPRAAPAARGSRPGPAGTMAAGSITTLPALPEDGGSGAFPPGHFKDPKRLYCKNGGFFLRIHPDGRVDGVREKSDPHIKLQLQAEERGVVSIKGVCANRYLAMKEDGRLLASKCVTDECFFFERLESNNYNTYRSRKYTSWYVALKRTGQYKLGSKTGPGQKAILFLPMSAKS

Row | Compound | composite z-score (Albumin (Bos taurus)) | composite Z-score [1] | composite z-score [2] | composite z-score [3] | composite z-score [4] | composite z-score [5] | composite z-score [6] | composite z-score (Sam68 (KHDRBS1)) | composite z-score [7] | composite z-score [8] | composite z-score [9] | composite z-score [10] | composite z-score [11] | composite z-score [12] | composite z-score [13] | composite z-score [14] | z-score [15] | composite z-score (Lefty1) | composite z-score [16] | z-score [17]
1 | COc1ccc(CCNC(=O)[C@@H]2c3ccccc3C(=O)N(Cc3ccccc3C(F)(F)F)[C@H]2c2ccc(CO)cc2)cc1 | -0.187 | 1.36 (inactive) | -0.246 | -0.0664 | 0.466 | 1.29 | 0.57 | 0.501 | -1.34 | -0.272 | 0.263 | 0.656 | 0.495 | -0.731 | 0.566 | -0.388 | 1.07 | -0.526 | 0.665 | 0.912 (inactive)
2 | [N-]=[N+]=Nc1ccccc1[C@H]1OC(c2ccc(OCCCO)cc2)=N[C@@]1(Cc1ccccc1)C(=O)NCc1ccccc1 | 0.713 | 1.76 (inactive) | 0.256 | -0.0714 | 0.497 | 1.46 | 0.112 | 1.31 | 0.125 | 1.02 | 1.29 | 1.2 | 0.425 | 0.997 | 1.15 | 0.291 | 0.361 | 0.362 | 0.415 | -6.55 (inactive)
3 | CCOC(=O)C1=CC[C@@H](c2ccc(N(CC)CC)cc2)N(S(=O)(=O)c2ccc(C)cc2)[C@H]1c1ccc([N+](=O)[O-])cc1 | 0.682 | 0.38 (inactive) | 0.0116 | -0.0097 | 0.473 | -0.507 | 0.769 | 0.317 | -0.724 | 0.588 | 0.479 | 0.836 | 0.718 | 0.403 | -0.35 | -1.18 | 1.53 | -0.863 | 0.516 | 0.719 (inactive)
4 | Cc1ccccc1C(O)C1C=CC2C(=O)N(C)C(=O)C2N1Nc1ccc([N+](=O)[O-])cc1[N+](=O)[O-] (stereo not given) | 0.953 | 0.451 (inactive) | 0.338 | -0.108 | 0.671 | 2.47 | 0.288 | 1.29 | -0.723 | 1.16 | 0.509 | 1.27 | 0.646 | 1.02 | 0.674 | -0.38 | 0.668 | -0.167 | 0.913 | 0.147 (inactive)
5 | Cc1ccc(S[C@]2(C(=O)NCCN3CCOCC3)CC(=O)N(C3Cc4ccccc4C3)[C@@H]2c2ccc(CO)cc2)cc1 | 0.0022 | 0.39 (inactive) | -0.159 | -0.0745 | 0.66 | 2.08 | 0.0297 | 0.151 | -0.373 | 0.152 | 1.22 | 0.0419 | 0.82 | -0.778 | -0.135 | -0.592 | 0.161 | -1.47 | -0.278 | 0.54 (inactive)
6 | COCCCNC(=O)[C@@H]1c2ccccc2C(=O)N(c2ccc(C)cn2)[C@H]1c1ccc(CO)cc1 | -0.767 | 0.567 (inactive) | -0.644 | -0.18 | 0.0072 | -0.908 | -0.721 | -1.42 | -2.03 | -0.482 | -0.346 | -1.11 | -1.24 | -1.04 | -1.25 | -2.41 | -0.758 | -1.03 | 0.0195 | 0.195 (inactive)
7 | C=C(COC)C(=O)CC[C@H](OC(=O)c1ccccc1-c1ccccc1C(=O)O)c1ccc(OCCO)cc1 | 0.369 | 0.161 (inactive) | 0.0628 | -0.117 | 0.425 | 0.276 | 1.12 | 1.09 | 0.498 | 0.527 | 2.56 | 1.08 | 0.033 | 0.879 | 1.42 | 1.35 | -0.66 | 1.59 | 0.564 | -2.22 (inactive)
8 | CCCC=C(CCC)[C@@H](NS(=O)(=O)c1cccc2cccnc12)c1ccc(C(=O)OC)cc1 | -0.207 | 0.242 (inactive) | 2.12 | 1.16 | 0.771 | 0.313 | 0.392 | 0.287 | 0.599 | 0.782 | 1.4 | 0.36 | 0.542 | 0.395 | 1.31 | 0.33 | 0.0272 | 0.162 | -0.0663 | 2.48 (inactive)
9 | [N-]=[N+]=NCc1ccccc1C[C@]1(C(=O)NCCN2CCOCC2)COC(c2ccc(OCCCO)cc2)=N1 | 0.854 | 0.689 (inactive) | 0.116 | -0.106 | 0.353 | 2.31 | 1.47 | 1.29 | -0.519 | 0.0927 | 0.293 | 1.24 | 0.815 | 1.02 | 0.953 | 0.152 | 1.88 | 0.346 | 0.783 | -0.851 (inactive)
10 | C=CCC(OC(C)=O)[C@@H]1[C@@H](N(Cc2cccc3ccccc23)C(=O)Cc2ccc(F)cc2)c2cc(OCCCO)ccc2N1C(=O)Cc1ccc(OC)cc1 (stereo not given in full) | 0.006 | -0.328 (inactive) | -0.0454 | -0.119 | 0.191 | -0.0343 | -0.238 | 0.191 | 0.0157 | 1.03 | -0.241 | -0.0072 | -0.142 | 0.766 | 0.532 | -0.109 | -0.189 | 0.391 | 0.672 | 0.678 (inactive)
11 | O=C1c2ccccc2[C@](Cc2ccccc2I)(C(=O)NC2CC2)[C@H](c2ccc(CO)cc2)N1Cc1ccccc1Cl | 0.0646 | -0.057 (inactive) | 0.265 | 0.0563 | 0.574 | 1.93 | 0.696 | 1.31 | 0.0424 | 0.997 | 1.07 | 1.17 | 0.344 | 0.0468 | 1.23 | 1.6 | 0.756 | 0.0036 | 0.86 | -0.0487 (inactive)
